The values below come from PubChem BioAssay (NCI).

Test systems include SK-MEL-2 melanoma; EKVX NSCLC; SN12C renal; UO-31 renal; TK-10 renal; ACHN renal; CAKI-1 renal; A498 renal; CCRF-CEM leukemia; MOLT-4 leukemia; RPMI-8226 leukemia; OVCAR-8 ovarian; OVCAR-5 ovarian; OVCAR-4 ovarian; SK-OV-3 ovarian; HS 578T breast; NCI/ADR-RES ovarian; IGROV1 ovarian; OVCAR-3 ovarian.
Holding throughout (test): NCI-60 one-dose screen, 48 h (100 = growth as untreated, 0 = no growth, -100 = all killed)
What all share (conditions): 10 µM unless noted

The panel holds about 83,000 compounds, 20% with a hit somewhere; the sample as a whole holds those more often.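 In brief: 96-well plates, 48 h treatment, single concentration, percent growth endpoint.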 Unmarked numbers belong to inactive results. The source made the active and inactive calls. The calls were made as follows: active = growth percent below 10; inactive = the rest.

As to `O=C(NC(Cc1nnc2n(Cc3ccccc3)c(=O)c3c4c(sc3n12)CCCC4)c1ccc(Cl)cc1)c1ccccc1` (stereo not given), the growth in the experiment on SK-MEL-2 melanoma is 95.7%; in the experiment on EKVX NSCLC, 94.6%; in the experiment on SN12C renal it was 92.4%; in the experiment on UO-31 renal it was -5.74% (active); with TK-10 renal, 99%; in the experiment with ACHN renal, 67.5%. In addition, the growth with CAKI-1 renal was 94.3%; in the experiment on A498 renal, 83.5%; in the experiment with CCRF-CEM leukemia, 80.5%; with MOLT-4 leukemia, 53.1%; in the experiment on RPMI-8226 leukemia, 67.9%; in the experiment with OVCAR-8 ovarian, 91.3%. Moreover, the growth with OVCAR-5 ovarian was 104%; in the experiment with OVCAR-4 ovarian, 81%; in the experiment on SK-OV-3 ovarian, 109%; in the experiment on HS 578T breast, 91.3%; with NCI/ADR-RES ovarian, 93.9%.

For `C[C@@H]1N=C(c2ccc3ccccc3n2)Nc2nc3ccccn3c2C1=O`, the growth in the experiment with SK-MEL-2 melanoma was 109%; with EKVX NSCLC it was 77.7%; with SN12C renal it was 95.6%; in the experiment on UO-31 renal, 70.1%; in the experiment with TK-10 renal, 142%; in the experiment on ACHN renal it was 85.7%. Besides, the growth with CAKI-1 renal was 82.1%; with A498 renal, 108%; in the experiment on CCRF-CEM leukemia it was 115%; in the experiment with MOLT-4 leukemia, 100%; in the experiment with RPMI-8226 leukemia, 93.8%; with OVCAR-8 ovarian, 101%. The growth was 106% with OVCAR-5 ovarian; 89.5% with OVCAR-4 ovarian; 66.3% in the experiment on IGROV1 ovarian; 109% with OVCAR-3 ovarian; 97.7% in the experiment with HS 578T breast; 93.6% in the experiment on NCI/ADR-RES ovarian.

`CCOC(=O)c1csc(NC(=O)COc2cccc(/C=C3\Oc4cc(OC)ccc4C3=O)c2)n1`: the growth in the experiment on SK-MEL-2 melanoma is 83.5%; in the experiment on EKVX NSCLC, 98.6%; with SN12C renal it was 109%; in the experiment on UO-31 renal, -38.8% (active); with TK-10 renal, 125%; in the experiment with ACHN renal it was 95.5%. Also, the growth in the experiment with CAKI-1 renal was 92.3%; in the experiment on A498 renal, 108%; with CCRF-CEM leukemia it was 62.3%; with MOLT-4 leukemia, 65.1%; in the experiment with RPMI-8226 leukemia it was 64.4%; in the experiment on OVCAR-8 ovarian it was 74.2%. Moreover, the growth in the experiment with OVCAR-5 ovarian is 130%; in the experiment with OVCAR-4 ovarian, 90%; in the experiment with SK-OV-3 ovarian it was 101%; in the experiment with OVCAR-3 ovarian, 78.4%; in the experiment on HS 578T breast, 91.3%; in the experiment on NCI/ADR-RES ovarian, 79.4%.

For the compound `COc1cc(C2CC(c3cc(OC)c(OCCCOc4ccc(-n5c(/C=C/c6ccccc6)nc6ccccc6c5=O)cc4)c(OC)c3)=NO2)cc(OC)c1OC` (stereo not given), the growth in the experiment with SK-MEL-2 melanoma was 92.3%; in the experiment with EKVX NSCLC, 118%; with SN12C renal it was 127%; in the experiment on UO-31 renal, 86.7%; in the experiment on TK-10 renal it was 139%; with ACHN renal, 91.3%. Besides, the growth in the experiment on CAKI-1 renal is 115%; in the experiment on A498 renal it was 123%; in the experiment on CCRF-CEM leukemia, 76.6%; in the experiment on MOLT-4 leukemia, 86%; in the experiment with RPMI-8226 leukemia it was -9.38% (active); with OVCAR-8 ovarian, 104%. Also, the growth is 105% with OVCAR-5 ovarian; 87% in the experiment on OVCAR-4 ovarian; 114% in the experiment with SK-OV-3 ovarian; 118% in the experiment on OVCAR-3 ovarian; 108% with HS 578T breast; 107% in the experiment on NCI/ADR-RES ovarian.

Turning to `COc1ccc2c(c1)C(=O)/C(=C/c1cccc(OCC(=O)Nc3nc(C)c(C)s3)c1)O2`, the growth in the experiment with SK-MEL-2 melanoma was 59.9%; in the experiment with EKVX NSCLC, -45.3% (active); with SN12C renal, 3.1% (active); in the experiment on UO-31 renal, -79.1% (active); in the experiment with TK-10 renal, -14.3% (active); in the experiment with ACHN renal it was -56.5% (active). Besides, the growth in the experiment on CAKI-1 renal was -81.5% (active); in the experiment with A498 renal, 97.2%; in the experiment on CCRF-CEM leukemia, -69.6% (active); in the experiment with MOLT-4 leukemia it was -65.4% (active); in the experiment with RPMI-8226 leukemia, -63.3% (active); in the experiment on OVCAR-8 ovarian, 4.69% (active). Further, the growth in the experiment with OVCAR-5 ovarian was -77.3% (active); in the experiment on OVCAR-4 ovarian it was -66.7% (active); in the experiment on SK-OV-3 ovarian, 46.1%; in the experiment on OVCAR-3 ovarian, -58.9% (active); in the experiment on HS 578T breast it was 5.38% (active); in the experiment with NCI/ADR-RES ovarian, -59% (active).

For the compound `COc1ccc(NC(=O)CSc2nc(C)c(C(C)=O)n2-c2ccc(Cl)cc2)cc1`, the growth in the experiment with SK-MEL-2 melanoma is 102%; in the experiment on EKVX NSCLC it was 95.5%; in the experiment on SN12C renal, 92.5%; in the experiment on UO-31 renal, 102%; in the experiment with TK-10 renal it was 125%; in the experiment with ACHN renal, 99%. In addition, the growth is 97.8% with CAKI-1 renal; 75.6% with A498 renal; 108% in the experiment on CCRF-CEM leukemia; 91% with MOLT-4 leukemia; 97.3% with RPMI-8226 leukemia; 88.7% in the experiment with OVCAR-8 ovarian. Besides, the growth in the experiment with OVCAR-5 ovarian is 98.6%; in the experiment with OVCAR-4 ovarian it was 85.3%; in the experiment on IGROV1 ovarian, 95.1%; in the experiment with OVCAR-3 ovarian it was 100%; in the experiment on HS 578T breast, 90.4%; in the experiment on NCI/ADR-RES ovarian it was 89.4%.

`COc1ccc(-c2nc3sccn3c2-c2cc(-c3cc(OC)c(OC)c(OC)c3)on2)cc1`: the growth in the experiment on SK-MEL-2 melanoma was 142%; in the experiment on EKVX NSCLC, 98.9%; with SN12C renal, 105%; with UO-31 renal it was -60.9% (active); in the experiment with TK-10 renal it was 162%; with ACHN renal, 98.7%. Also, the growth in the experiment on CAKI-1 renal is 127%; with A498 renal, 74.4%; in the experiment on CCRF-CEM leukemia, 34.6%; in the experiment on MOLT-4 leukemia, 40.3%; in the experiment on RPMI-8226 leukemia, 41.5%; in the experiment with OVCAR-8 ovarian, 94.6%. The growth was 124% in the experiment on OVCAR-5 ovarian; 84.4% in the experiment on OVCAR-4 ovarian; 92.2% in the experiment with SK-OV-3 ovarian; 92.5% in the experiment on HS 578T breast; 87.5% in the experiment with NCI/ADR-RES ovarian.

Consider `CCCc1cc2c(=O)c(C(=O)OC)c[nH]c2cc1N(CC)CC`, for which the growth is 93.9% in the experiment with SK-MEL-2 melanoma; 106% in the experiment with EKVX NSCLC; 94.7% with SN12C renal; 82.6% with UO-31 renal; 101% in the experiment on TK-10 renal; 92.7% in the experiment with ACHN renal. Moreover, the growth in the experiment on CAKI-1 renal is 94.9%; in the experiment on A498 renal, 107%; in the experiment with CCRF-CEM leukemia, 88.2%; with MOLT-4 leukemia, 98.2%; with RPMI-8226 leukemia, 82.5%; with OVCAR-8 ovarian, 102%. The growth in the experiment on OVCAR-5 ovarian is 88.8%; in the experiment with OVCAR-4 ovarian, 101%; with SK-OV-3 ovarian it was 100%; in the experiment on OVCAR-3 ovarian, 95.3%; in the experiment with HS 578T breast, 123%; in the experiment with NCI/ADR-RES ovarian it was 99%.

With `COc1ccc(C2CC(c3cccc(OC)c3)=NN2C(=O)c2cc(OC)c(OC)c(OC)c2)cc1` (stereo not given), the growth with SK-MEL-2 melanoma was 35.9%; with EKVX NSCLC it was 46.5%; in the experiment on SN12C renal, 39.6%; in the experiment with UO-31 renal it was 27.4%; in the experiment on TK-10 renal, 36.8%; with ACHN renal, 46.9%. The growth in the experiment on CAKI-1 renal was 23.6%; in the experiment with A498 renal, -0.548% (active); in the experiment on CCRF-CEM leukemia it was 8.7% (active); in the experiment with MOLT-4 leukemia, 9.31% (active); with RPMI-8226 leukemia it was 15%; in the experiment on OVCAR-8 ovarian, 43.9%. The growth in the experiment on OVCAR-5 ovarian was 44.5%; in the experiment on OVCAR-4 ovarian, 56.6%; in the experiment on SK-OV-3 ovarian, 33.7%; with IGROV1 ovarian, 27.9%; with HS 578T breast, -13.5% (active); in the experiment on NCI/ADR-RES ovarian, -30.4% (active).
